A selection: hits, their analogues and other compounds. The true share with any hit is near 0.9%.
Fluorescein autfl: qHTS Assay for Spectroscopic Profiling in Fluorescein Spectral Region. actives 0.91% (n = 59,000). max fluorescein-equivalent concentration, M. Compound autofluorescence, 480/540 nm, fluorescein-equivalent; hits give high values; in the data active = max fluorescein-equivalent concentration above about 10 nM; inconclusive = between about 1.1 nM and that limit
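Autofluorescence profiling; 100 mM Tris, pH 8.0; incubation 15 min at RT; ex/em 480/540 nm; result as fluorescein-equivalent concentration.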
A488 autofl: qHTS Assay for Spectroscopic Profiling in A488 Spectral Region; actives 0.1% (n = 59,000); compound autofluorescence, A488 spectral region, dye equivalency; Compound Type: qHTS ECL - MLSMR; max dye equivalency, M
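Read-out: relative fluorescence at 480/540 nm, expressed as Alexa 488 dye-equivalent concentration from a six-point A488 standard included per plate. Conditions: 100 mM Tris, pH 8.0; 15 min incubation, room temperature.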
Resorufin autofl: qHTS Assay for Spectroscopic Profiling in Resorufin Spectral Region; Compound fluorescence, resorufin region 547/598 nm, buffer; hits give high values; max dye-equivalent concentration, M; actives 0.04% (n = 59,000)
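Read-out: intrinsic compound fluorescence at ex 547/em 598 nm after 15 min at RT in pH 8.0 Tris (100 mM). Values expressed as resorufin-equivalent concentration from per-plate standard series.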
Rhodamine fluor: qHTS Assay for Spectroscopic Profiling in Rhodamine Spectral Region; Rhodamine-region fluorescence, 547/598 nm, Tris buffer; hits give high values; max dye-equivalent concentration, M; actives 0.05% (n = 59,000); AID 594, 2007; in the data active = max dye-equivalent concentration above about 11 nM; inconclusive = between about 1.1 nM and that limit
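qHTS spectral profiling of compounds without any target or enzyme present, in pH 8.0 Tris buffer; plates were read after a 15-minute room-temperature incubation using the rhodamine-region filter set.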
TexasRed autofl: qHTS Assay for Spectroscopic Profiling in Texas Red Spectral Region; max dye-equivalent concentration, M; AID 587, 2007; Compound fluorescence, Texas Red channel, 547/618 nm; hits give high values; actives 0.06% (n = 59,000); in the data active = max dye-equivalent concentration above about 10 nM; inconclusive = between about 1.1 nM and that limit
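Texas Red-region profiling: compounds in 100 mM Tris pH 8.0 were read at 547/618 nm after 15 min at room temperature. Intensities were normalized against a six-point Texas Red standard series to give dye-equivalent concentration.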
A647 fluor: qHTS Assay for Spectroscopic Profiling in A647 Spectral Region. max dye-equivalent concentration, M. 59,000 tested, under 10 active. AID 592, 2007. Compound fluorescence, A647 channel (570/671 nm), Tris buffer;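 also: values scaled relative to a standard on each plate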
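Fluorescence read (570 nm ex, 671 nm em) after 15 min RT incubation of compounds in 100 mM Tris buffer, pH 8.0; values expressed as dye-equivalent concentration against a six-point A647 standard series on each plate.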
An asterisk follows results filed as active; i = inactive; ? = inconclusive. Unless noted, no rule for the calls is given here.

SMILES	Fluorescein autfl	A488 autofl	Resorufin autofl	Rhodamine fluor	TexasRed autofl	A647 fluor
O=C(O)[C@@H]1CCCN1Cc1cc2ccccc2c2ccccc12	?	i	i	i	i	5.7e-08
CCOC(=O)c1c(C)oc2c1c(/C=N/c1ccccn1)c(O)c1ccccc12	2.2e-08M*	i	i	i	i	1e-09
CC(C)N1CC2=C(OC(N)=C(C#N)C2c2cccnc2)/C(=C/c2cccnc2)C1 (stereo not drawn)	?	i	i	i	1.3e-08M*	6.2e-09
O=c1cc(CF)[nH]c(=S)[nH]1	i	i	i	i	i	1e-09
COc1ccccc1CNc1nc(-c2ccccc2OC)nc2ccccc12	i	i	i	i	?	4.7e-09
N=c1c(S(=O)(=O)c2ccccc2)cc2c(=O)n3ccccc3nc2n1Cc1ccco1	?	i	i	i	i	3.5e-09
COc1cc(/C=C\C(=O)N2CCCCC2=O)cc(OC)c1OC	i	i	i	i	i	1.7e-08
CCN(CC)c1ccc2c(Cl)c(Br)c(=O)oc2c1	?	i	i	i	i	4e-08
CCCn1c(=NC(=O)c2ccncc2)c(C#N)cc2c(=O)n3cccc(C)c3nc21	1.2e-08M*	i	i	i	i	9.1e-09
O=c1c(-c2cc(F)cc(F)c2)nc2cnc(N3CCOCC3)nc2n1-c1ccccc1	i	i	i	i	i	1e-09
COc1ccc(N(CC(=O)O)N=O)cc1	i	i	i	i	i	1.6e-08
NC(=O)N1c2ccccc2CC(=O)c2ccccc21	3.3e-08M*	?	i	i	i	1e-09
COc1ccc(CNC(=O)c2cc3c(=O)n4ccccc4nc3n(Cc3cccnc3)c2=N)cc1	1.1e-07M*	?	i	i	i	4.1e-08
CC1CN(c2nc3ccccc3nc2C(C#N)C(=O)NC2CCCCC2)CC(C)O1 (stereo not drawn)	2.9e-07M*	1.4e-08M*	i	i	i	1e-09
COc1cccc(Nc2ncc3nc(-c4cccs4)c(=O)n(C[C@H]4CCCO4)c3n2)c1	4.2e-08M*	?	i	i	i	1e-09
Cc1ccc(/C=c2\sc3nc(-c4ccco4)nn3c2=O)o1	1.5e-08M*	i	i	i	i	1.9e-08
CN1C2C=C3C(C#N)=C(N)C(C#N)(C#N)[C@@H](c4ccsc4)[C@@H]3C1CC2 (stereo partly drawn)	i	i	i	i	?	3e-09
Cc1cc(-c2ccco2)c(C#N)c2nc3ccccc3n12	1.6e-07M*	?	i	i	i	1e-09
CC(C)(C)c1cc(/C=C(\C#N)C(N)=S)cc(C(C)(C)C)c1O	2.8e-08M*	i	i	i	i	7.9e-09
COc1ccccc1C1C=C(c2ccc(Cl)cc2)Nc2nc(NS(C)(=O)=O)nn21 (stereo not drawn)	1.5e-08M*	i	i	i	?	2.3e-08
O=C(N[C@@]1(C(=O)O)C[C@@H]1c1ccccc1)c1ccccc1	?	i	i	i	i	4.2e-08
C=CCOn1c(=O)c(-c2ccc(OC)cc2)[n+]([O-])c2ccccc21	i	i	i	i	?	1e-09
CCCN1C[C@@H](CSC)C[C@H]2c3cccc4[nH]cc(c34)C[C@@H]21	?	i	i	i	?	1.2e-09
CC1(C)CC[C@]2(C(=O)O)CC[C@]3(C)C(=CC[C@@H]4[C@@]5(C)CC[C@H](O)C(C)(C)[C@@H]5CC[C@@]43C)[C@@H]2C1	i	i	i	i	i	1e-09
c1ccc(CNc2ncncc2-c2ccc3c(c2)OCO3)cc1	i	i	i	i	i	1.5e-09
O=C(NCc1ccccc1F)C1CCN(C(=O)NCc2ccccc2)CC1	i	i	i	i	i	1.5e-08
COCCn1c(=O)c(-c2ccc(OC)cc2)nc2cnc(Nc3ccccc3)nc21	2.4e-08M*	i	i	i	i	1e-09

High-throughput results deposited in PubChem BioAssay by National Center for Advancing Translational Sciences (NCATS).
